# Measurements from PubChem BioAssay AID504832 (National Center for Advancing Translational Sciences (NCATS), 2011).
# The whole screen tested about 310,000 compounds, of which about 18,000 (5.8%) were called active. Inconclusive results (about 22%) are left out. Calls follow the shape of the dose curve; as a rule, active = well fitted inhibition curve with a large enough effect; inconclusive = small, poorly fitted or top-dose-only effect, or another doubt; inactive = no such curve, though single readings can be large or run the other way. The full list was thinned out, with actives kept by preference.
# Test: Primary qHTS for delayed death inhibitors of the malarial parasite plastid, 48 hour incubation
# Conditions: P. falciparum luciferase growth in erythrocytes; series mostly up to 28.7 µM; activity change, negative = inhibition: at the top concentration
# Summary of the method: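 Parasite viability was followed by luminescence of a genomically integrated firefly luciferase. Cultures held 0.1% parasitemia at 2% hematocrit (final), incubated under 5% CO2 at 37 C.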
# % is scaled to controls: 0 for no effect and ±100 for the full control effect; potency is read from the fitted curve at half-maximal effect.
Structure (SMILES),"activity change, negative = inhibition",Potency
N#CCSc1nc(-c2ccccc2)nc2ccc(F)cc12,56.7% (inactive),
CCCCc1ccc(NC(=O)CN2C(=O)NC(Cc3ccccc3)C2=O)cc1 (stereo unspecified),-23.3% (inactive),
COc1ccc(NC(=O)COc2ccc(C(=O)c3ccc(F)cc3)cc2)cc1S(N)(=O)=O,-17.7% (inactive),
COc1ccc(NC(=O)c2cccc3c2C(=O)N(CC2CCCO2)C3)cc1OC (stereo unspecified),-17.8% (inactive),
CCN(C(=O)CSc1nnnn1-c1ccccc1OC)C1CCS(=O)(=O)C1 (stereo unspecified),-20.5% (inactive),
COc1ccc2oc(C(=O)NCc3ccco3)c(C)c2c1,42.9% (inactive),
COc1ccc(C(=O)NCC(=O)N/N=C/c2ccc([N+](=O)[O-])o2)cc1OC,,6.57 µM (active)
CC(C)C(=O)N1CC(=O)Nc2ccc(F)cc2C1c1ccc(F)cc1 (stereo unspecified),-8.58% (inactive),
CC(C)CC(=O)NC(=S)NNC(=O)c1cccc([N+](=O)[O-])c1,,14.7 µM (active)
CN(Cc1cccc2ncccc12)C(=O)CC1C(=O)NCCN1Cc1ccc(F)cc1 (stereo unspecified),-6.35% (inactive),
Cc1ccc(C(=O)C[n+]2cc(-c3ccccc3)n3c2CCCCC3)cc1,,1.85 µM (active)
COc1cccc(CNC(=O)C2CCCN(S(=O)(=O)N3CC(C)CC(C)C3)C2)c1 (stereo unspecified),-1.35% (inactive),
O=C(Nc1c2c(nc3ccccc13)CCCC2)c1ccccc1Br,2.38% (inactive),
COc1ccccc1NC(=O)CSc1nnc(CNC(=O)c2ccccc2F)o1,19.9% (inactive),
O=C(O)CSCC(=O)Nc1cccc(C(F)(F)F)c1,7.05% (inactive),
O=C(c1cn(-c2ccccc2)nc1-c1cccnc1)N1CCCCC1,-29.5% (inactive),
COCC1CCN(C(=O)C2CCC(=O)N(CC3CCCCC3)C2)CC1 (stereo unspecified),3.07% (inactive),
COc1ccc(OC)c(C2N(c3ccccn3)C(=O)C3CCCN32)c1 (stereo unspecified),9.65% (inactive),
CC(=O)NCc1ccc(-c2csc(NC(=O)CCCc3nc4ccccc4c(=O)[nH]3)n2)cc1,,9.28 µM (active)
O=C(COC(=O)c1ccccc1Cl)NC1CCCCCCC1,16.5% (inactive),
COc1ccc(C)cc1NC(=O)CNCc1cccs1,3.51% (inactive),
Cc1cccc(C)c1OCCN1CCOCC1,12.2% (inactive),
COc1ccc(/C=C/C(=O)OCC(=O)Nc2cccc(Oc3ccccc3)c2)c(OC)c1,-24.4% (inactive),
O=C(Nc1ccc(Br)cn1)c1ccc([N+](=O)[O-])o1,-37.6% (inactive),
CCN(CC)S(=O)(=O)c1ccc(N2CCOCC2)c(NC(=O)C2COc3ccccc3O2)c1 (stereo unspecified),12.5% (inactive),
COc1ccccc1C(=O)N/C(=C/c1ccc2c(c1)OCO2)C(=O)Nc1cccc(C(=O)O)c1,26.2% (inactive),

Structure (SMILES),"activity change, negative = inhibition",Potency
CN(Cc1ccccc1Cl)C(=O)C1CCC(=O)N(CCc2cccc(F)c2)C1 (stereo unspecified),-19.1% (inactive),
NS(=O)(=O)c1ccc(CNC(=O)c2cccc(S(=O)(=O)N3CCc4ccccc43)c2)cc1,,14.7 µM (active)
COc1ccc(-c2[nH]ncc2/C=N/NC(=O)c2cc(Br)ccc2O)c(OC)c1,-3.08% (inactive),
Cc1csc(NC(=O)CSc2nc(=O)cc(N)n2-c2ccc(F)cc2)n1,-0.578% (inactive),
COc1ccc(-c2[nH]ncc2CN(C)Cc2cccnc2)c(F)c1,10% (inactive),
CC1CCN(C(=O)CCc2nnc3ccc(NCc4ccco4)nn23)CC1,0% (inactive),
Cc1cccc(N(C(=O)c2sc(C)nc2C)C(C(=O)NCC2CCCO2)c2ccccc2)c1 (stereo unspecified),-12.8% (inactive),
COc1ccc(C(=O)C2CCCN(Cc3cccn3-c3ccccn3)C2)c(C)c1 (stereo unspecified),,6.57 µM (active)
COc1ccccc1CNS(=O)(=O)CC12CCC(CC1=O)C2(C)C (stereo unspecified),10.1% (inactive),
CCN(CC(=O)Nc1c(F)cccc1F)C(=O)c1ccc(-c2ccccc2)cc1,-8.33% (inactive),
COc1ccc(-n2ncc3c2CC(C)(C)CC3NC(=O)CCc2c(C)nn(C)c2C)cc1 (stereo unspecified),-1.16% (inactive),
O=C(Nc1ccc(Cl)cc1)c1cccc(OC(=S)N2CCOCC2)c1,6.9% (inactive),
COc1cccc(CNC(=O)CCC2CCCN(C(=O)c3cc(C)[nH]n3)C2)c1 (stereo unspecified),0% (inactive),
COc1cccc(NC(=O)CN(C)C(=O)CSC(=S)N2CCCC2)c1,6.54% (inactive),
CCN(CC)S(=O)(=O)c1ccc2[nH]cc(C(=O)NCCc3ccccc3)c(=O)c2c1,,13.1 µM (active)
O=C(CSCc1ccccc1)N1CCc2ccccc21,169% (inactive),
COc1ccc(CCc2nc(-c3cccs3)no2)cc1,66% (inactive),
CCOc1ccc(NC(=O)C(C)N2C(=O)c3ccccc3C2=O)cc1 (stereo unspecified),7.81% (inactive),
COc1cc(C(=S)NC2CCCCC2)ccc1O,,10.4 µM (active)
CN(C)S(=O)(=O)c1ccc(N2CCCC2)c(C(=O)Nc2cccc(F)c2)c1,-17% (inactive),
COc1ccc(C(=O)Nc2sc(C)c(C)c2CN2CCOCC2)cc1,17.1% (inactive),
Cc1ccc(S(=O)(=O)NC(=O)c2cccc(C)c2)cc1,9.68% (inactive),
Cc1ccc(C)c(NC(=O)COC(=O)Cn2c(C)csc2=O)c1,1.84% (inactive),
O=C(NNC(=O)c1csc(-c2cccnc2)n1)Nc1ccc(Cl)cc1,,8.28 µM (active)
CCOc1ccc(C(=O)CCN2CCOCC2)cc1,-9.9% (inactive),
